Source: PubChem BioAssay AID1259422 (The Scripps Research Institute Molecular Screening Center, 2018)
“And” between values parts separate entries of the source, which are not always exact repeats. Identical values can stand only once. The whole screen tested about 640,000 compounds, of which about 9,300 (1.5%) were called active. Cut-off read from the data, not from the text of the source: active = inhibition above about 32%; inactive = the rest. Only a selection was taken, and actives are over-represented in it overall.

Experiment: TEAD-YAP interaction inhibition, primary screen, TEAD-YAP interaction inhibitor project, luminescence, HEK-TIYL cells (AID 1259422);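 note: 0% = median of test compound wells and 100% = reference inhibitor wells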
Conditions: TEAD-Gal4/YAP UAS-luciferase luminescence, at 9.12 µM, stronger effect = higher value
For O=C(CSc1nc2ccccc2c(=O)n1-c1ccc(C(=O)N2CCOCC2)cc1)NCc1ccccc1Cl, the inhibition was 5.25% (inactive).
In the case of Cc1ncn(-c2ccc(Nc3nccc(-c4cc(C#N)cc(NC5CCN(C)CC5)c4)n3)cc2)n1, the inhibition is reported as 16.9% (inactive).
In the case of COc1cccc(/C=N/NC(=O)CC23CC4CC(CC(C4)C2)C3)c1O, the inhibition is reported as 69.8% (active).
In the case of C=CCOC(=O)c1[nH]c2c(c1C)C(=O)CC(c1ccccc1)C2 (stereo not given), the inhibition is reported as 42.7% (active).
In the case of CCCOC(=O)C1=C(C)N(C)C(=O)NC1c1cc(Br)c(O)c(OC)c1 (stereo not given), the inhibition is reported as 3.09% (inactive).
With Cc1nc2sc(C(c3ccc([N+](=O)[O-])cc3)N3CC(C)CC(C)C3)c(O)n2n1 (stereo not given) the inhibition was 21.1% (inactive).
With Cc1ccc(N(C(=O)c2snc(C(N)=O)c2N)C(C)C(=O)NC(C)(C)C)cc1C (stereo not given) the inhibition was -0.01% (inactive).
With N#Cc1c(NC(=O)c2cc([N+](=O)[O-])nn2Cc2ccccc2)sc2c1CCC2 the inhibition was 2.14% (inactive).
With Cc1ccc(/C=C/C(=O)N2CCN(c3ccc([N+](=O)[O-])cc3)CC2)cc1 the inhibition was 2.02% (inactive).
With COc1ccc(Nc2ccccc2)cc1 the inhibition was -22.2% (inactive).
For O=C(/C=C\c1ccccc1)Nc1cc2ccccc2cc1NC(=O)/C=C/c1ccccc1, the inhibition was -0.29% (inactive).
With CCOC(=O)C1CCN(Cn2[nH]c3nc4ccccc4n3c2=S)CC1 the inhibition was -6.77% (inactive).
For Cc1ccc(CC(=O)Nc2ncccn2)cc1, the inhibition was 1.2% (inactive).
For Cc1c(C(=O)Nc2ccc3c(c2)Cc2ccccc2-3)oc2ccccc12, the inhibition was -8.71% (inactive).
With COC(CNc1cc(-c2cccc(C(F)(F)F)c2)nc(-c2ccncc2)n1)OC the inhibition was 14.2% (inactive).
In the case of CCOC(=O)c1ccc(CN(Cc2ccc(Br)cc2)S(=O)(=O)c2cc(Cl)cc(Cl)c2)cc1, the inhibition is reported as 11.6% (inactive).
With CC(C)(C)NCCOc1ccccc1F the inhibition was 14.1% (inactive).
In the case of COCCNc1cc(-c2cncc(-c3ccc(F)cc3)c2)nc(C)n1, the inhibition is reported as -1.76% (inactive).
For CCOc1ccccc1C1C(C(=O)OC)=C(C)NC2=C1C(=O)CC(c1ccccc1)C2 (stereo not given), the inhibition was -5.16% (inactive).
For Oc1ccc(O)c(/C=N/Nc2nnc3c(n2)[nH]c2ccccc23)c1, the inhibition was 49% (active).
With O=C(Oc1ccc2c(c1)C(=O)c1cc(OC(=O)c3cccnc3)ccc1-2)c1cccnc1 the inhibition was -14.7% (inactive).
With COc1ccc(NC(=O)CNC(=O)Cn2cnc3sc(C)cc3c2=O)c(OC)c1 the inhibition was 7.78% (inactive).
With CCC(OC(=O)C(CCSC)NC(=O)c1ccccc1)C(=O)Nc1ccc(S(N)(=O)=O)cc1 (stereo not given) the inhibition was -0.22% (inactive).
For O=C(CC(O)(C(F)(F)F)C(F)(F)F)Nc1ccc(Cl)c(Cl)c1, the inhibition was 58.9% (active).
For Cc1noc(C)c1-c1nc(NC2CC2)c2ncn(-c3ccsc3)c2n1, the inhibition was 41.4% (active).
For O=C(Nc1ccc2c(c1)OCCO2)C(=O)Nc1ccc2nc3n(c(=O)c2c1)CCCCC3, the inhibition was -4.8% (inactive).
In the case of CCc1ccc(OCC(=O)NCc2ccncc2)c(Br)c1, the inhibition is reported as -4.34% (inactive).
In the case of O=C(CCCn1nnc(-c2ccccc2F)n1)c1ccc(O)cc1, the inhibition is reported as -5.05% (inactive).
For COc1ccc(C2/C(=C(\O)c3ccc(C)cc3)C(=O)C(=O)N2c2c(C)n(C)n(-c3ccccc3)c2=O)cc1 (stereo not given), the inhibition was -7.88% (inactive).
For Cc1noc(C)c1S(=O)(=O)N1CCCC(C(=O)Nc2cccc(Cl)c2C)C1 (stereo not given), the inhibition was 3.39% (inactive).
In the case of N#Cc1c(NC(=O)c2cc3ccccc3c(=O)o2)sc2c1CCCCC2, the inhibition is reported as 4.91% (inactive).
For Cn1cc(-c2cc(Nc3ccc(-n4cnc(N5CCC(O)CC5)n4)cc3)ncc2Cl)cn1, the inhibition was 0.35% (inactive).
With CCOC(=O)C1(CCOc2ccccc2)CCN(Cc2cnn(C(C)C)c2)CC1 the inhibition was 10.3% (inactive).
With COc1cccc(/C=N/NC(=O)c2ccccc2I)c1O the inhibition was 13.4% (inactive).
In the case of Cc1nn(C)c(C)c1NC(=O)c1c([N+](=O)[O-])cnn1C, the inhibition is reported as 4.42% (inactive).
In the case of CCc1ccc(OCC(=O)Nc2nc(C)c(C)s2)c(Br)c1, the inhibition is reported as 77.7% (active).
In the case of O=C(N/N=C/c1ccco1)c1cccc(F)c1, the inhibition is reported as -63.8% (inactive).
In the case of CCCOC(=O)C1=C(C)NC2=C(C(=O)CC(C)(C)C2)C1c1cccs1 (stereo not given), the inhibition is reported as -1.04% (inactive) and 6.64% (inactive).
With COc1ccc(NC(=O)c2sc3nc(-c4cccc([N+](=O)[O-])c4)cn3c2C)cc1 the inhibition was 4.9% (inactive).
In the case of COC(=O)COc1ccc(NC(=O)COc2ccccc2)cc1, the inhibition is reported as 0.58% (inactive).
In the case of COC(=O)c1c(C)[nH]c(C(=O)/C(C#N)=C/c2cccnc2)c1C, the inhibition is reported as -3.19% (inactive).
With CC1=C(C(=O)OCc2ccccc2)C(c2ccccc2F)CC(=O)N1 (stereo not given) the inhibition was 0.13% (inactive).
In the case of COc1cc(Nc2nc(Nc3cccc(N(C)C)c3)nc3nc[nH]c23)cc(OC)c1OC, the inhibition is reported as 46% (active).
With CCOc1cccc(NC(=O)c2ccc(F)c(S(=O)(=O)N(CC)c3cccc(C)c3)c2)c1 the inhibition was -0.19% (inactive).
For CCN(CC)C(=O)c1sc(NC(=O)c2cccc(OC)c2)c(C(=O)OC(C)C)c1C, the inhibition was 7.6% (inactive).
For CC(C)n1cnc2c(NCc3nc4ccccc4[nH]3)nc(Cl)nc21, the inhibition was 61.8% (active).
For CCOC(=O)C1=C(C)NC2=C(C(=O)CC(c3ccccc3)C2)C1c1ccccn1 (stereo not given), the inhibition was 11.1% (inactive) and 10.6% (inactive).
For Nc1ncnc(NCc2ccc(Cl)cc2)c1[N+](=O)[O-], the inhibition was -0.74% (inactive).
With Fc1cccc(-c2nnc3ccc4cc(C(F)(F)F)ccc4n23)c1 the inhibition was -12.5% (inactive).
For O=C(O)CC1SC(=Nc2ccccc2)NC1=O (stereo not given), the inhibition was 4.55% (inactive).
With COc1ccc2occ(C(=O)c3ccc(N=C(C)N(C)C)cc3)c2c1 the inhibition was -23.4% (inactive).
With O=C(Nc1cccc(Cl)c1)Nc1noc2c1COc1ccccc1-2 the inhibition was -1.02% (inactive).
For COc1ccc(OC)c(C2/C(=C(\O)c3ccc(Br)cc3)C(=O)C(=O)N2CCCn2ccnc2)c1 (stereo not given), the inhibition was -4.36% (inactive).
With COc1cc(C2Nc3ccccc3NC3=C2C(=O)CC(c2ccccc2Cl)C3)cc(Cl)c1O (stereo not given) the inhibition was 54.8% (active).
In the case of COc1ccccc1N1CCN(C(=O)CSc2nc3ccsc3c(=O)n2CCc2ccccc2)CC1, the inhibition is reported as 43.9% (active).
For O=C(O)c1cc(N=Cc2cc(Br)cc(Cl)c2O)ccc1O, the inhibition was -2.5% (inactive).
In the case of O=C(CCCn1c(=S)[nH]c2ccccc2c1=O)NCc1cccc(Cl)c1, the inhibition is reported as 3.21% (inactive).
For COCCCNc1ncnc2sccc12, the inhibition was -4.31% (inactive).
For O=[N+]([O-])c1ccc(NC(=S)Nc2ccc(Br)cn2)cc1, the inhibition was 2.08% (inactive).
In the case of Oc1c(C(c2ccc(F)cc2)N2CCOCC2)sc2ncnn12 (stereo not given), the inhibition is reported as -3.52% (inactive).
With O=C(NC1(c2ccc3c(c2)OCO3)CCCC1)c1cscn1 the inhibition was 5.97% (inactive).
For Cc1ccccc1-n1c(=S)sc2c(=O)n(-c3ccccc3)c(SCc3cccc([N+](=O)[O-])c3)nc21, the inhibition was -6.72% (inactive).
In the case of COc1ccc(Nc2ncnc3ccc(Br)cc23)cc1, the inhibition is reported as 33.4% (active).
For O=C(NCc1ccco1)c1ccc(N2CC3CC(C2)c2cccc(=O)n2C3)c(NC(=S)Nc2ccc(Cl)cc2Cl)c1 (stereo not given), the inhibition was -0.4% (inactive).
For C=CCc1ccc(OCCN2CC(C)OC(C)C2)c(OC)c1 (stereo not given), the inhibition was -7.73% (inactive).
With COc1ccc(CCNc2nc(-c3c(C)noc3C)nc3c2ncn3Cc2ccc(C(F)(F)F)cc2)cc1 the inhibition was 40.4% (active).
For Cc1cccc(NC(=O)c2ccc(C)c(S(=O)(=O)N3CCCC3)c2)c1, the inhibition was -31.9% (inactive).
With O=C(Nc1nc2c(s1)CN(Cc1ccccc1)CC2)c1cc(Cl)ccc1Cl the inhibition was -2.92% (inactive).
For CC(=O)N1c2ccccc2N=C(c2ccc(C)cc2)CC1c1ccc([N+](=O)[O-])cc1 (stereo not given), the inhibition was 2.03% (inactive).
In the case of O=C(COC(=O)c1cc(-c2ccccc2)nc2ccccc12)c1ccccc1, the inhibition is reported as -10% (inactive).
With O=C(Nc1ccc2oc(-c3ccc(F)cc3)nc2c1)c1ccc([N+](=O)[O-])cc1 the inhibition was 11.2% (inactive).
In the case of COc1cccc(C(=O)Nc2nc(-c3ccc(C)c(C)c3)cs2)c1OC, the inhibition is reported as -6.84% (inactive).
In the case of COC(=O)C1=C(C)NC2=C(C(=O)CC(c3cccs3)C2)C1c1cccc(OCc2ccccc2)c1 (stereo not given), the inhibition is reported as 15.8% (inactive).
For COc1cccc(/C=N/NC(=O)c2cccc(NC(=O)c3ccc(F)cc3)c2)c1O, the inhibition was 28.7% (inactive).
For CCOC(=O)c1ccc(Nc2c(-c3ccccc3)c(=O)c2=O)cc1, the inhibition was -7.89% (inactive).
In the case of COc1cc2c(cc1/C=C1/NC(=O)N(Cc3ccccc3Cl)C1=O)OCO2, the inhibition is reported as -0.77% (inactive).
In the case of COc1ccccc1-c1cnnc(N/N=C/c2cccc(OC)c2OCC(=O)O)n1, the inhibition is reported as 15% (inactive).
For O=C1CN(C(=O)CCl)c2ccccc2N1, the inhibition was 14.1% (inactive).
For CCOC(=O)c1ccc(NC(=O)c2ccc(C#N)cc2F)cc1, the inhibition was -1.23% (inactive).
For COc1cc(Nc2cc(C)nc(Nc3nc4ccccc4n3C)n2)cc(OC)c1OC, the inhibition was 1.6% (inactive).
With CCOc1ccc(S(=O)(=O)Nc2ccc(Cl)cc2C)cc1 the inhibition was 53% (active).
In the case of O=C(O)CCCCCN1C(=O)/C(=C/c2ccc3c(c2)OCO3)SC1=S, the inhibition is reported as 43.9% (active).
In the case of CC(=O)Oc1ccc(C(=O)Nc2ccncc2)cc1, the inhibition is reported as 1.93% (inactive).
For O=C(Nc1cc(Cl)cc(Cl)c1)c1cccs1, the inhibition was -3.5% (inactive).
In the case of CN(C)c1ccc(C=NCC(O)CN=Cc2ccc(N(C)C)cc2)cc1 (stereo not given), the inhibition is reported as 3.49% (inactive).
For OCCNc1nc(Nc2ccc(N3CCOCC3)cc2)nc2c1ncn2-c1ccccc1, the inhibition was 28.7% (inactive).
For COC1CCN(c2nc(CN3CCCC3c3nccs3)nc3ccc(Cl)cc23)CC1 (stereo not given), the inhibition was 42.9% (active).
In the case of Cc1ccc(C(=O)NCCNc2ccc([N+](=O)[O-])cc2Cl)cc1, the inhibition is reported as 34.1% (active).
With CN(c1ccc2nc3ccccc3c(=O)n2n1)C1CCCCC1 the inhibition was 89.7% (active).
With Cc1c(/C=N\Nc2ccc([N+](=O)[O-])cc2)c2ccccc2n1C the inhibition was 12.8% (inactive).
